Screens from PubChem.
PLK1 PBD block = PLK1 (human) polo-box domain binding inhibition | AID 720504 | Plk1 PBD binding of FITC phosphopeptide, fluorescence polarization | P53350 | 2.8% of 360,000 active | Potency, µM, usual class: inhibitors; also: series mostly up to about 57 µM; nearly all actives have a fitted effect of over 65% in size
TSHR antagonist = human thyrotropin receptor antagonism | P16473 | TSHR-expressing cells, TSH-stimulated cAMP HTRF, 2 h; stronger effect = lower value | activity change, negative = inhibition, % at 11.5 µM | 0.2% of 330,000 active | AID 504810;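 active = activity change below a set negative limit, meaning inhibition stronger than a set level, cut at about -70% in these data; inconclusive = activity change between two set negative limits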
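Freshly harvested TSHR cells receive pin-tooled compound, then EC80 TSH at 4nM final. After 2 hours at 37 deg C, antibody in lysis buffer and cAMP-d2 are added; 30 minutes at ambient temperature precede the HTRF read.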
VDR inh = vitamin D3 receptor (human) inhibition | P11473 | VDR-SRC2-3 peptide fluorescence polarization, 2 h | Potency, µM, most hits filed as inhibitors | 0.93% of 400,000 active | AID 504847
Target sequence (P11473 whole entry, looked up): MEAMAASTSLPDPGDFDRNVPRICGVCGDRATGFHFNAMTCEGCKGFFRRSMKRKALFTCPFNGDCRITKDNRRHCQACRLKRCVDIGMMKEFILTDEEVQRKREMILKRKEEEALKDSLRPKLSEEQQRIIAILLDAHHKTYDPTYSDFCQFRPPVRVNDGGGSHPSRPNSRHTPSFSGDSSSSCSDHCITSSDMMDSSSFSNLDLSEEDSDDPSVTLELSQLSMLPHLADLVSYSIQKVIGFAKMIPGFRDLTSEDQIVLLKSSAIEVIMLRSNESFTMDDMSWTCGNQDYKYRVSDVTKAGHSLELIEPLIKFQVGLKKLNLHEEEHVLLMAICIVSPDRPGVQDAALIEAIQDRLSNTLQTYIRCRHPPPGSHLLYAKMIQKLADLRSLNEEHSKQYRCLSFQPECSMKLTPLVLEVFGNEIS
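Reagent solutions, kept cold and dark, are dispensed first; compounds are then pinned in at 23 nl, plates briefly spun, and incubated 2 h at ambient temperature. Inhibition of VDR–SRC2-3 peptide binding is read by fluorescence polarization.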
Vif-A3G inh = blocks the Vif interaction with human APOBEC3G; Q9HC16; HeLa A3G-eYFP + Vif (tagged APOBEC3G with the HIV-1 protein that degrades it), YFP fluorescence, overnight; Potency, µM (top dose mostly 46.1 µM), usual class: inhibitors; 0.076% of 410,000 active; also: nearly all actives have a fitted effect of over 60% in size
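HeLa cells stably expressing Vif and C-terminally eYFP-tagged A3G, seeded overnight at 37 deg C, then exposed to compound by pintool overnight at 37 deg C. Rise in yellow fluorescence (Ex 488/Em 500-530, Acumen) marks blocked Vif-driven A3G degradation.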
Vif-A3F inh = blocks the Vif interaction with APOBEC3F | 0.2% of 390,000 active | HeLa A3F-eYFP + Vif (tagged APOBEC3F with the HIV-1 protein that degrades it), YFP fluorescence increase | AID 602313 | Potency, µM (highest dose often 46.1 µM); also: nearly all actives have a fitted effect of over 65% in size
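HeLa cells stably expressing A3F-eYFP plus Vif, plated and incubated overnight at 37 deg C, then exposed to compounds overnight at 37 deg C. Blocked degradation read as raised yellow fluorescence (Ex 488/Em 500-530).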
TbPYK confirm = Trypanosoma brucei pyruvate kinase inhibition, cherry-pick confirmation; AID 720569; 67% of 890 active; shares compounds with PLK1 PBD block; Potency, µM (doses to about 76.9 µM), usual class: inhibitors; recombinant TbPYK, Kinase-Glo ATP luminescence; also: nearly all actives have a fitted effect of over 70% in size
TbPYK orthogonal = inhibits T. brucei pyruvate kinase in orthogonal ADP-Glo assay; 62% of 890 active; recombinant TbPYK, ADP-Glo luminescence, 60 min; shares compounds with PLK1 PBD block; Potency, µM (series often up to 76.9 µM), most hits filed as inhibitors; also: nearly all actives have a fitted effect of over 75% in size
A number is an active result; . = inactive; ? = inconclusive; / = no result given. This is a sample that favours compounds with a hit; in the whole collection about 3.1% have one here. Unless noted, calls follow the shape of the dose curve; as a rule, active = well fitted curve in the direction sought with a large enough effect; inconclusive = small, poorly fitted or top-dose-only effect, or another doubt; inactive = no such curve, though single readings can be large; an effect the other way counts as inactive or inconclusive.

SMILES	PLK1 PBD block	TSHR antagonist	VDR inh	Vif-A3G inh	Vif-A3F inh	TbPYK confirm	TbPYK orthogonal
O=C1NC(Cc2c[nH]c3ccccc23)C(=O)N1Cc1ccccc1 (stereo not given)	.	.	.	.	.	/	/
COc1ccc(N2CCN(C(=O)c3ccc(F)cc3)CC2)c([N+](=O)[O-])c1	.	.	.	.	.	/	/
CN(C)C1CCC(CC2CCc3ccccc32)CC1 (stereo not given)	/	/	/	.	/	/	/
O=C(CSc1cc([N+](=O)[O-])cc(S(=O)(=O)Cc2ccccc2)c1)NC1CC1	?	.	.	.	.	?	25µM
O=C1S/C(=C\c2ccc(N3CCOCC3)o2)C(=O)N1c1ccccc1	.	.	?	4.5µM	?	?	?
COc1ccc(C(=O)N2CCC[C@@]3(CCN(c4ccncc4)C3)C2)cc1	/	/	.	/	/	/	/
O=C(NCCc1nc2ccccc2n1CCOc1ccccc1)C1CCCCC1	/	/	.	.	/	/	/
N#Cc1cccc(N=c2ssnc2Cl)c1	1.7µM	.	?	.	.	8.9µM	7.1µM
CC(C)(C)CC(C)(C)c1cc(Cc2cc(C(C)(C)CC(C)(C)C)cc(-n3nc4ccccc4n3)c2O)c(O)c(-n2nc3ccccc3n2)c1	/	/	.	/	/	/	/
O=C1CC(c2nc(-c3ccc(Cl)cc3)no2)CN1c1ccc2c(c1)OCCO2 (stereo not given)	/	/	.	.	.	/	/
CCc1ccc(C2CC(=O)N3CN(c4ccccc4)CSC3=C2C#N)cc1 (stereo not given)	21µM	.	16µM	.	.	3.5µM	4µM
CC(C)c1ccc(N2C(=O)C(Cl)=C(N3CCOCC3)C2=O)cc1	.	.	.	.	.	/	/
CCn1c(=O)cc(C(F)(F)F)[nH]c1=S	.	.	.	.	.	?	35µM
COc1ccc(-c2cnnc(N/N=C/c3ccc(O)c(O)c3)n2)cc1	.	.	.	?	.	/	/
O=C(CCN1CCCCC1)c1ccc2c(c1)OCCO2	?	.	.	.	.	/	/
Cc1ccc(C)c(-c2nc(Cn3c(=O)cc(-c4ccccc4)c4c(C)nn(C)c43)c(C)o2)c1	/	/	.	.	.	/	/
Cc1ccc(C2NC(c3ccc4c(c3)OCO4)=CC(c3cc(Br)ccc3O)N2)cc1 (stereo not given)	/	/	?	.	/	/	/
COc1ccc(C(=O)/C=C/c2ccccc2)c(O)c1	.	.	?	.	.	/	/
O=C(O)c1cc(N=Nc2c(O)ccc3ccccc23)cc(C(=O)O)c1	9.5µM	.	.	.	.	7.1µM	13µM
O=C(O)CCCn1c(=S)[nH]c2c(sc3ccc([N+](=O)[O-])cc32)c1=O	.	.	.	.	.	7.9µM	4.5µM
COc1ccc(CN(Cc2ccccc2)C(=O)C2CC2)cc1COc1ccc(NC(C)=O)cc1	/	/	.	/	/	/	/
COc1ccc(/C=C/c2ccc3ccccc3n2)c(OC)c1	/	/	/	.	/	/	/
CN(C)c1ccc(C(=C2c3ccccc3-c3ccccc32)c2ccc(N(C)C)cc2)cc1	/	/	/	.	/	/	/
COc1cccc(C(c2sc3nc(C)nn3c2O)N2CCc3ccccc3C2)c1 (stereo not given)	?	.	.	.	.	20µM	25µM
O=c1cc(O)n(-c2ccccc2)c(=S)[nH]1	3.4µM	.	.	.	.	?	.
SMILES	PLK1 PBD block	TSHR antagonist	VDR inh	Vif-A3G inh	Vif-A3F inh	TbPYK confirm	TbPYK orthogonal
O=C1S/C(=C/c2ccc(N3CCOCC3)o2)C(=O)N1Cc1c(F)cccc1Cl	.	.	79µM	4µM	?	?	40µM
CCCN(CCC)CCCNC(=O)c1cc2c(=O)oc3ccc(C)cc3c2s1	/	/	.	.	?	/	/
N=C1SC(CC(=O)Nc2ccc([N+](=O)[O-])cc2)C(=O)N1c1ccccc1 (stereo not given)	.	.	.	.	.	/	/
CCOC(=O)c1ccc(N2CSC3=C(C#N)C(c4cccs4)CC(=O)N3C2)cc1 (stereo not given)	.	.	89µM	.	.	?	?
CCN(CC)c1ccc(N=C2C(=O)Nc3ccccc32)cc1	.	.	?	.	.	?	.
COc1ccc(Sc2nc(-c3ccccc3)ncc2C(=O)O)cc1	?	.	.	.	.	/	/
O=C(CSc1ccc(-c2ccco2)nn1)c1ccccc1	?	.	.	.	.	?	32µM
CC[C@H](C)[C@H](NC(=O)[C@H](Cc1ccc(O)cc1)NC(=O)[C@@H](NC(=O)[C@H](CCCN=C(N)N)NC(=O)[C@@H](N)CC(=O)O)C(C)C)C(=O)N[C@@H](Cc1ccc(N)cc1)C(=O)N1CCC[C@H]1C(=O)N[C@@H](Cc1ccccc1)C(=O)O	/	/	.	/	/	/	/
COc1cccc(Cn2c(=O)c(-c3ccc(Cl)cc3)nc3cncnc32)c1	/	/	.	/	/	/	/
Oc1ccccc1C=NNC(=S)Nc1ccc(F)cc1	.	/	.	.	.	/	/
Nc1ccc(S(=O)(=O)c2cc(O)c3ccccc3c2O)cc1	2.7µM	/	?	?	.	13µM	32µM
c1cncc(Nc2nc(-c3cccs3)cs2)c1	19µM	.	?	.	.	.	?
N#CCCn1c(=O)c(-c2cccc(C#N)c2)nc2cnc(N3CCOCC3)nc21	/	/	.	/	/	/	/
CC(C)C[C@H](NC(=O)C1OC1C(=O)O)C(=O)NCCCCN=C(N)N (stereo not given in full)	/	.	.	/	/	/	/
Clc1nssc1=Nc1nncs1	2.4µM	.	5.6µM	.	.	2µM	5µM
O=S(=O)(NCCC(c1ccc(F)cc1)c1ccco1)c1ccccc1 (stereo not given)	21µM	.	?	.	.	.	.
Cc1ccc2oc(-c3ccc(C)c(NC(=O)COc4ccccc4C)c3)nc2c1	/	/	/	.	/	/	/
N#Cc1cc2c(nc1SCc1cccnc1)CCCC2	27µM	.	.	.	.	4µM	6.3µM
CC1CC(C)CN(C(=O)COC(=O)Cc2ccc(Cl)cc2)C1 (stereo not given)	.	.	.	.	.	/	/
O=C1CCCCCCC1Sc1ccccc1[N+](=O)[O-] (stereo not given)	?	.	.	.	.	13µM	?
C=CC(C1=CC(=O)C(OC)=CC1=O)c1ccc(O)cc1 (stereo not given)	/	/	.	/	/	/	/
NC(=O)c1sc2nc(N3CCOCC3)c3c(c2c1N)CCCC3	27µM	.	.	.	.	11µM	10µM
CCCCN(CCCC)c1ccc(C=Nc2ccc(/C=C/c3ccnc4ccccc34)cc2)cc1C	/	/	/	.	/	/	/
COc1cc(/C=C2/C(=N)N3N=C(CC(=O)N4CCOCC4)SC3=NC2=O)ccc1OC(C)c1ccccc1 (stereo not given)	?	.	.	.	.	/	/
Cc1snc(SCC(=O)c2ccc([N+](=O)[O-])cc2)c1C#N	9.5µM	.	?	.	.	18µM	20µM
O=C1OC(Nc2ccc3c(c2)OCO3)c2ccccc21 (stereo not given)	.	.	.	?	.	0.5µM	13µM
CCOC(=O)CSc1nnc(Cc2ccc(OC)cc2)n1-c1ccccc1	.	.	.	.	.	3.2µM	5µM
O=C1S/C(=C\c2ccc(N3CCOCC3)o2)C(=O)N1Cc1c(F)cccc1Cl	.	.	?	?	?	18µM	14µM
